Assay results from PubChem BioAssay (Tox21).
Results filed as inconclusive are left out. Entries that show only a call come without a potency. The source holds several records for some structures; these can differ, active in one and inactive in another. Activity calls are given as the source filed them. Calls follow the shape of the full dose curve.

Test: qHTS assay to identify small molecule agonists of the endoplasmic reticulum stress response signaling pathway - cell viability counter screen (AID 1159517); also: nearly all actives have a fitted effect of over 50% in size
Settings: ESRE-bla HeLa viability, CellTiter-Glo luminescence, 5 h; series mostly up to 61 µM
Excerpt: U.S. Tox21 Program National Center for Advancing Translational Sciences [NCATS] NIH Chemical Genomics Center [NCGC] U.S. Environmental Protection Agency [EPA] National Institutes of Environmental Health Sciences [NIEHS] National Toxicology Program [NTP] U.S. Food and Drug Administration [FDA] Tox21 Assay Overview: Endoplasmic Reticulum (ER) plays an important role in cellular signaling, protein folding/maturation, stress response, lipid biosynthesis, calcium storage and release etc. Under stress conditions, proteins in ER misfold or unfold, and leading to the expression of ER stress responsive genes. ER stress has been associated with a variety of pathophysiological conditions such as cancer, inflammation, neurodegenerative diseases, diabetes, ischemic heart disease etc. To identify the compounds that induce ER stress response, an ER stress reporter cell line, CellSensor ESRE-bla HeLa (Life Technologies, Carlsbad, CA) containing a beta-lactamase reporter gene under control of the Endoplasmic reticulum Stress Response Element (ESRE) was used to screen Tox21 10K compound library. The cytotoxicity of the Tox21 compound library against the ESRE-bla HeLa cell line was tested in parallel by measuring cell viability using the CellTiter-Glo assay in the same wells.
Tox21 Assay Protocol Summary: ESRE-bla HeLa cells were dispensed at 1,500 cells/6 uL of assay medium per well into black wall/clear-bottom 1536-well plates using a Multidrop Combi (ThermoFisher Scientific, Waltham, MA) dispenser. After the assay plates were incubated at 37 C and 5% CO2 for an overnight, 23 nL of compounds dissolved in DMSO, positive controls or DMSO only was transferred to the assay plate by a Pintool station (Kalypsys, San Diego, CA). The assay plates were incubated at 37 C and 5% CO2 for 5 hr. One uL of LiveBLAzer B/G FRET substrate (Life Technologies) was added using a FRD (Flying Reagent Dispenser, Aurora Discovery, San Diego, CA) and the plates were incubated at room temperature for 2 hr. Fluorescence intensity (405 nm excitation, 460 nm and 530 nm emissions) was measured using an Envision plate reader (PerkinElmer, Shelton, CT). For cytotoxicity, 4 ul/well of CellTiter-Glo reagent was added into the assay plates using an FRD. After 30 min incubation at room temperature, the luminescence intensity was measured using a ViewLux plate reader (PerkinElmer).
Potency is read from the fitted curve at half-maximal effect.

Structure (SMILES) | Potency | activity change, negative = cytotoxicity
CC(Cc1ccccc1)NCCn1cnc2c1c(=O)n(C)c(=O)n2C (stereo not given) | inactive | 
C=CC=O | inactive | 
O=C(NC(=O)c1c(F)cccc1F)Nc1cc(Cl)c(F)c(Cl)c1F | inactive | 
O=P(O)(O)c1ccccc1 | inactive | 
CCN(CCO)CCn1c(Cc2ccccc2)nc2c1c(=O)n(C)c(=O)n2C | inactive | 
C#CCOC(=O)/C=C(C)/C=C/CC(C)CCCC(C)C (stereo not given) | inactive | 
O=C(Cl)c1ccccc1 | inactive | 
CCN[C@@H](C)Cc1cccc(C(F)(F)F)c1 | inactive | 
c1cncc([C@@H]2CCCCN2)c1 | inactive | 
CN(C)C1CCCCC1 | inactive | 
COc1ccc2c(C(=O)c3ccc(Cl)cc3)c(C)n(CC(=O)O)c2c1 | inactive | 
Oc1ccc2c3c1O[C@H]1[C@@H](O)C=C[C@H]4[C@@H](C2)NCC[C@@]341 | inactive | 
COC(=O)c1ccccc1CS(=O)(=O)NC(=O)Nc1nc(OC)cc(OC)n1 | inactive | 
CCOP(=O)(CN(CCO)CCO)OCC | inactive | 
CN1COCN(Cc2cnc(Cl)s2)/C1=N\[N+](=O)[O-] | inactive | 
CC(C)(C)C(=O)C(Cl)Cl | inactive | 
CCOC(=O)c1ncn2c1CN(C)C(=O)c1c(I)cccc1-2 | inactive | 
C=C(Cl)CSC(=S)N(CC)CC | inactive | 
Brc1c(Br)c(Br)c(Br)c(Br)c1Br |  | 1.86% [at 6.95 µM] (inactive)
C[C@H]1CCCC(=O)CCC/C=C/c2cc(O)cc(O)c2C(=O)O1 | 47.2 µM (active) and inactive | 

Structure (SMILES) | Potency | activity change, negative = cytotoxicity
Clc1ccc(C(Cl)(Cl)Cl)cn1 | inactive | 
COc1ccc(C=O)cc1O | inactive | 
N#CN | inactive | 
CCC1(c2cccc(O)c2)CCCCN(C)C1 (stereo not given) | inactive | 
ClCCCCl | inactive | 
Nc1c(Cl)c(F)nc(OCC(=O)O)c1Cl | inactive | 
CC(C)(C)NC[C@H](O)c1ccc(O)cc1Cl | inactive | 
c1ccc2c(c1)CCNC2 | inactive | 
CN(CCO)CCO | inactive | 
CC1N=C(N)OC1c1ccccc1 (stereo not given) | inactive | 
COC(=O)[C@@H](N)CCCN/C(N)=N/[N+](=O)[O-] | inactive | 
O=C1CC(=O)NC(=O)N1 | inactive | 
CCCOC(=O)c1cncn1C(C)c1ccccc1 (stereo not given) | inactive | 
CC(C)(C)C(=O)Cl | inactive | 
COc1cc(CCN)cc(OC)c1OC | inactive | 
CN(C)C(=O)Oc1cc(OC(=O)N(C)C)cc(C(O)CNC(C)(C)C)c1 (stereo not given) | inactive | 
O=C1CCCCC1Cl (stereo not given) | inactive | 
O=C(CCl)NCO | inactive | 
NC1(c2ccccc2)CCCCC1 | inactive | 
C[C@H](N)C(=O)c1ccccc1 | inactive | 
